Data published in PubChem BioAssay (NCI).
About 83,000 compounds went through this panel and 20% of them were active in at least one assay; those are over-represented in the sample as a whole.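 Growth was measured after 48 h exposure to one concentration of compound in 96-well plates. Values under 10 count as active.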 Calls of active or inactive are those of the source.

Experiments:
Assay in all cases: NCI-60 one-dose screen, 48 h (100 = growth as untreated, 0 = no growth, -100 = all killed)
Conditions in all cases: 10 µM unless noted
SK-MEL-2 melanoma = test system: SK-MEL-2 melanoma
EKVX NSCLC = test system: EKVX NSCLC
SN12C renal = test system: SN12C renal
UO-31 renal = test system: UO-31 renal
TK-10 renal = test system: TK-10 renal
ACHN renal = test system: ACHN renal
A498 renal = test system: A498 renal
CCRF-CEM leukemia = test system: CCRF-CEM leukemia
MOLT-4 leukemia = test system: MOLT-4 leukemia
SR leukemia = test system: SR leukemia
RPMI-8226 leukemia = test system: RPMI-8226 leukemia
OVCAR-8 ovarian = test system: OVCAR-8 ovarian
OVCAR-5 ovarian = test system: OVCAR-5 ovarian
OVCAR-4 ovarian = test system: OVCAR-4 ovarian
SK-OV-3 ovarian = test system: SK-OV-3 ovarian
IGROV1 ovarian = test system: IGROV1 ovarian
OVCAR-3 ovarian = test system: OVCAR-3 ovarian
HS 578T breast = test system: HS 578T breast
NCI/ADR-RES ovarian = test system: NCI/ADR-RES ovarian
T-47D breast = test system: T-47D breast

Measured: growth

NC(=O)C(O)(c1ccccc1)c1ccccc1
active: OVCAR-3 ovarian -48.6%
inactive: SK-MEL-2 melanoma 105% | EKVX NSCLC 100% | SN12C renal 99% | UO-31 renal 93.8% | TK-10 renal 97.3% | ACHN renal 108% | A498 renal 84.9% | CCRF-CEM leukemia 87.9% | MOLT-4 leukemia 98.6% | SR leukemia 83% | RPMI-8226 leukemia 93.2% | OVCAR-8 ovarian 98.2% | OVCAR-5 ovarian 110% | OVCAR-4 ovarian 101% | SK-OV-3 ovarian 97.2% | IGROV1 ovarian 111% | HS 578T breast 97.1% | NCI/ADR-RES ovarian 102% | T-47D breast 90.1%

COc1ccc(-c2cc(C(=O)N3N=C(c4ccc(N)cc4)CC3c3ccc(OC)cc3)c3cc(OC)ccc3n2)cc1 (stereo not given)
active: NCI/ADR-RES ovarian -8.76%
inactive: SK-MEL-2 melanoma 64.5% | EKVX NSCLC 68.9% | SN12C renal 61.8% | UO-31 renal 56.6% | TK-10 renal 93.8% | ACHN renal 54.5% | A498 renal 71.3% | CCRF-CEM leukemia 63.3% | MOLT-4 leukemia 54.5% | SR leukemia 19.4% | RPMI-8226 leukemia 16.9% | OVCAR-8 ovarian 22.1% | OVCAR-5 ovarian 103% | OVCAR-4 ovarian 71.9% | SK-OV-3 ovarian 78.3% | IGROV1 ovarian 50.8% | OVCAR-3 ovarian 22% | HS 578T breast 45.9% | T-47D breast 43.4%

COc1cc(C2CC(c3ccc(Nc4nc(NCCO)nc(NCCO)n4)cc3)=NN2c2cc(Cl)cc(Cl)c2)cc(OC)c1OC (stereo not given)
inactive: SK-MEL-2 melanoma 85% | EKVX NSCLC 35.2% | SN12C renal 13.1% | UO-31 renal 49.4% | ACHN renal 67.3% | A498 renal 96.8% | CCRF-CEM leukemia 19.3% | MOLT-4 leukemia 16.3% | OVCAR-8 ovarian 11.9% | OVCAR-5 ovarian 54.6% | SK-OV-3 ovarian 108% | NCI/ADR-RES ovarian 53.1% | T-47D breast 75.4%
active: TK-10 renal -25.7% | SR leukemia -9.38% | RPMI-8226 leukemia -13.8% | OVCAR-4 ovarian -20.1% | IGROV1 ovarian 4.18% | OVCAR-3 ovarian -22.5% | HS 578T breast -14.5%

Clc1ccc2c(NCCCNC3CCCCC3)ccnc2c1
active: MOLT-4 leukemia 6.38%
inactive: SK-MEL-2 melanoma 107% | EKVX NSCLC 66.2% | SN12C renal 97% | UO-31 renal 83% | TK-10 renal 111% | ACHN renal 116% | A498 renal 98.9% | CCRF-CEM leukemia 67.7% | SR leukemia 46.8% | RPMI-8226 leukemia 82% | OVCAR-8 ovarian 54.7% | OVCAR-5 ovarian 114% | OVCAR-4 ovarian 91.2% | SK-OV-3 ovarian 140% | IGROV1 ovarian 111% | OVCAR-3 ovarian 109% | HS 578T breast 108% | NCI/ADR-RES ovarian 109% | T-47D breast 108%

c1ccc(-c2n(Cc3ccc4ccccc4n3)cc[n+]2Cc2ccc3ccccc3n2)cc1
active: SK-MEL-2 melanoma -5.81% | RPMI-8226 leukemia 0.454% | T-47D breast 9.75%
inactive: EKVX NSCLC 70.2% | SN12C renal 22.1% | UO-31 renal 76.5% | TK-10 renal 58.7% | ACHN renal 96.8% | A498 renal 56.1% | CCRF-CEM leukemia 28.4% | MOLT-4 leukemia 37.9% | SR leukemia 25.1% | OVCAR-8 ovarian 33.6% | OVCAR-5 ovarian 70.5% | OVCAR-4 ovarian 32.9% | SK-OV-3 ovarian 48.9% | IGROV1 ovarian 33.9% | OVCAR-3 ovarian 28.8% | HS 578T breast 60.4% | NCI/ADR-RES ovarian 105%

Cc1ccc(C(=O)/C(=C/c2ccc([N+](=O)[O-])cc2)S(=O)Cc2ccccc2)cc1 (stereo not given)
inactive: SK-MEL-2 melanoma 57.9% | EKVX NSCLC 30.3% | A498 renal 41% | OVCAR-8 ovarian 18.5% | OVCAR-5 ovarian 39.5% | OVCAR-4 ovarian 35% | SK-OV-3 ovarian 80.2% | NCI/ADR-RES ovarian 14.3%
active: SN12C renal -41.1% | UO-31 renal -83.7% | TK-10 renal 6.85% | ACHN renal -52.8% | CCRF-CEM leukemia 6.67% | MOLT-4 leukemia 1.79% | SR leukemia 0.101% | RPMI-8226 leukemia -13% | IGROV1 ovarian -7.98% | OVCAR-3 ovarian 0.0452% | HS 578T breast -2.56% | T-47D breast -38.3%

N#Cc1c(-c2ccc(F)cc2)nc(N=Nc2c(O)[nH]c3ccccc23)nc1N1CCOCC1
active: OVCAR-4 ovarian -35.5%
inactive: SK-MEL-2 melanoma 105% | EKVX NSCLC 77.6% | SN12C renal 30.4% | UO-31 renal 60.4% | TK-10 renal 65.4% | ACHN renal 65.5% | A498 renal 80.8% | CCRF-CEM leukemia 77.4% | MOLT-4 leukemia 95.3% | SR leukemia 88.2% | RPMI-8226 leukemia 80.4% | OVCAR-8 ovarian 77.7% | OVCAR-5 ovarian 82.6% | SK-OV-3 ovarian 88.2% | IGROV1 ovarian 59.9% | OVCAR-3 ovarian 72.9% | HS 578T breast 38.5% | NCI/ADR-RES ovarian 57.3% | T-47D breast 80.2%

COc1ccc(-c2nnc(N3CCN(C(=O)CN4CCN(c5ccc(OC)cc5)CC4)CC3)nc2-c2ccc(OC)cc2)cc1
inactive: EKVX NSCLC 41.5% | TK-10 renal 28.6% | ACHN renal 54.6% | A498 renal 98.1% | OVCAR-5 ovarian 111% | SK-OV-3 ovarian 101% | HS 578T breast 21%
active: SK-MEL-2 melanoma -63.6% | SN12C renal -72.7% | UO-31 renal -64.4% | CCRF-CEM leukemia -50.7% | MOLT-4 leukemia -54.2% | SR leukemia -54.2% | RPMI-8226 leukemia -59.8% | OVCAR-8 ovarian -54.9% | OVCAR-4 ovarian -48.3% | IGROV1 ovarian -60.8% | OVCAR-3 ovarian -96.1% | NCI/ADR-RES ovarian -40.6% | T-47D breast -64.5%

Nc1cc(N)c(S(=O)(=O)O)cc1N=Nc1cc([N+](=O)[O-])ccc1O
inactive: SK-MEL-2 melanoma 98.1% | EKVX NSCLC 103% | SN12C renal 100% | UO-31 renal 89.4% | TK-10 renal 102% | ACHN renal 109% | A498 renal 103% | CCRF-CEM leukemia 93.9% | MOLT-4 leukemia 90.5% | SR leukemia 90.3% | RPMI-8226 leukemia 98.8% | OVCAR-8 ovarian 99.5% | OVCAR-5 ovarian 108% | OVCAR-4 ovarian 109% | SK-OV-3 ovarian 93.8% | IGROV1 ovarian 106% | OVCAR-3 ovarian 113% | HS 578T breast 103% | NCI/ADR-RES ovarian 106% | T-47D breast 97.2%

O=C(O)c1cn(C2CC2)c2cc(N3CCN(C(=O)CSc4nnc(-c5ccc(Cl)cc5)n4-c4ccccc4)CC3)c(F)cc2c1=O
inactive: SK-MEL-2 melanoma 104% | EKVX NSCLC 111% | SN12C renal 102% | UO-31 renal 84.7% | TK-10 renal 99.4% | ACHN renal 108% | A498 renal 67.8% | CCRF-CEM leukemia 84.3% | MOLT-4 leukemia 103% | SR leukemia 89.9% | RPMI-8226 leukemia 102% | OVCAR-8 ovarian 102% | OVCAR-5 ovarian 121% | OVCAR-4 ovarian 110% | SK-OV-3 ovarian 79.8% | IGROV1 ovarian 107% | OVCAR-3 ovarian 110% | HS 578T breast 101% | NCI/ADR-RES ovarian 104% | T-47D breast 77.9%

CC1(C)[C@@H](O)CC[C@]2(C)[C@H]3CC[C@@H]4[C@H]5[C@H](c6cn(-c7ccccc7)nn6)CC[C@]5(CO)CC[C@@]4(C)[C@]3(C)CC[C@@H]12
inactive: SK-MEL-2 melanoma 92.4% | EKVX NSCLC 88% | SN12C renal 90% | UO-31 renal 79.9% | TK-10 renal 98.4% | ACHN renal 84.4% | A498 renal 87.6% | CCRF-CEM leukemia 94.4% | MOLT-4 leukemia 67.7% | SR leukemia 64.7% | RPMI-8226 leukemia 73.2% | OVCAR-8 ovarian 85.2% | OVCAR-5 ovarian 118% | OVCAR-4 ovarian 98.3% | SK-OV-3 ovarian 103% | IGROV1 ovarian 119% | OVCAR-3 ovarian 88.2% | HS 578T breast 94.6% | NCI/ADR-RES ovarian 80.9% | T-47D breast 63.9%

Cc1ccc(-c2nc(C#N)c(S(=O)(=O)N(C)CCO)o2)cc1
active: CCRF-CEM leukemia 2.67% | MOLT-4 leukemia 7.32%
inactive: SK-MEL-2 melanoma 80.4% | EKVX NSCLC 107% | SN12C renal 51% | UO-31 renal 78.4% | TK-10 renal 116% | ACHN renal 60.7% | A498 renal 114% | SR leukemia 10.8% | RPMI-8226 leukemia 27.7% | OVCAR-8 ovarian 67.4% | OVCAR-5 ovarian 92% | OVCAR-4 ovarian 105% | SK-OV-3 ovarian 102% | IGROV1 ovarian 60.5% | OVCAR-3 ovarian 42.3% | HS 578T breast 99.3% | NCI/ADR-RES ovarian 96.7% | T-47D breast 67.3%

O=C(Nc1ccc2ncnc(Nc3ccc(F)c(Cl)c3)c2c1)c1ccccc1
inactive: SK-MEL-2 melanoma 87.5% | EKVX NSCLC 61.2% | SN12C renal 71.2% | UO-31 renal 63.3% | TK-10 renal 36.8% | ACHN renal 37% | A498 renal 67.6% | CCRF-CEM leukemia 98.6% | MOLT-4 leukemia 63.4% | SR leukemia 66.7% | RPMI-8226 leukemia 66.9% | OVCAR-8 ovarian 79.1% | OVCAR-5 ovarian 83.9% | SK-OV-3 ovarian 45.1% | IGROV1 ovarian 28.5% | OVCAR-3 ovarian 32.5% | HS 578T breast 82.8% | NCI/ADR-RES ovarian 65.9% | T-47D breast 45.3%
active: OVCAR-4 ovarian -39.8%

CC(C)(C)c1nn(-c2ccccc2)c2c1COCN2Cc1ccc(Cl)cc1
inactive: SK-MEL-2 melanoma 94.1% | EKVX NSCLC 98.8% | SN12C renal 96.7% | UO-31 renal 85.2% | TK-10 renal 117% | ACHN renal 89.1% | A498 renal 85.1% | CCRF-CEM leukemia 64.5% | MOLT-4 leukemia 68.1% | SR leukemia 47.2% | RPMI-8226 leukemia 10.9% | OVCAR-8 ovarian 107% | OVCAR-5 ovarian 90% | OVCAR-4 ovarian 77.2% | SK-OV-3 ovarian 92.6% | IGROV1 ovarian 117% | OVCAR-3 ovarian 104% | HS 578T breast 86.2% | NCI/ADR-RES ovarian 94.8% | T-47D breast 73.6%

Cc1cc(C)cc(Nc2nccc(-c3c(-c4ccc(F)cc4)ncn3C3CCNCC3)n2)c1
active: UO-31 renal -28.6% | ACHN renal 4.78% | CCRF-CEM leukemia -12.6% | MOLT-4 leukemia -14.2% | SR leukemia -31% | RPMI-8226 leukemia -3.31% | OVCAR-8 ovarian -24.8% | SK-OV-3 ovarian 9.09% | IGROV1 ovarian -40.1% | OVCAR-3 ovarian 5.97%
inactive: SK-MEL-2 melanoma 21.4% | EKVX NSCLC 27.4% | SN12C renal 16.5% | TK-10 renal 17.8% | A498 renal 53.2% | OVCAR-5 ovarian 35.2% | OVCAR-4 ovarian 30.3% | HS 578T breast 24.3% | NCI/ADR-RES ovarian 15.3% | T-47D breast 15.2%
